In article PMC4336329 (PLoS ONE, 2015):
Out of some 310,000 compounds screened, about 14,000 (4.5%) showed an effect of 50% or more. The effect is printed as a negative number. The sample holds strong results, similar compounds and a random draw of the others, so the mix is not that of the screen.

Target: human ether-à-go-go-related gene (hERG) potassium channel (human, UniProt Q12809)
Assay: primary screen, population patch clamp on CHO cells stably expressing hERG; higher = less effect of the substance
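Further: peak tail current of the secondary pulse compared with the same well before compound.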

Sequence of human ether-à-go-go-related gene (hERG) potassium channel (Q12809 whole entry, looked up): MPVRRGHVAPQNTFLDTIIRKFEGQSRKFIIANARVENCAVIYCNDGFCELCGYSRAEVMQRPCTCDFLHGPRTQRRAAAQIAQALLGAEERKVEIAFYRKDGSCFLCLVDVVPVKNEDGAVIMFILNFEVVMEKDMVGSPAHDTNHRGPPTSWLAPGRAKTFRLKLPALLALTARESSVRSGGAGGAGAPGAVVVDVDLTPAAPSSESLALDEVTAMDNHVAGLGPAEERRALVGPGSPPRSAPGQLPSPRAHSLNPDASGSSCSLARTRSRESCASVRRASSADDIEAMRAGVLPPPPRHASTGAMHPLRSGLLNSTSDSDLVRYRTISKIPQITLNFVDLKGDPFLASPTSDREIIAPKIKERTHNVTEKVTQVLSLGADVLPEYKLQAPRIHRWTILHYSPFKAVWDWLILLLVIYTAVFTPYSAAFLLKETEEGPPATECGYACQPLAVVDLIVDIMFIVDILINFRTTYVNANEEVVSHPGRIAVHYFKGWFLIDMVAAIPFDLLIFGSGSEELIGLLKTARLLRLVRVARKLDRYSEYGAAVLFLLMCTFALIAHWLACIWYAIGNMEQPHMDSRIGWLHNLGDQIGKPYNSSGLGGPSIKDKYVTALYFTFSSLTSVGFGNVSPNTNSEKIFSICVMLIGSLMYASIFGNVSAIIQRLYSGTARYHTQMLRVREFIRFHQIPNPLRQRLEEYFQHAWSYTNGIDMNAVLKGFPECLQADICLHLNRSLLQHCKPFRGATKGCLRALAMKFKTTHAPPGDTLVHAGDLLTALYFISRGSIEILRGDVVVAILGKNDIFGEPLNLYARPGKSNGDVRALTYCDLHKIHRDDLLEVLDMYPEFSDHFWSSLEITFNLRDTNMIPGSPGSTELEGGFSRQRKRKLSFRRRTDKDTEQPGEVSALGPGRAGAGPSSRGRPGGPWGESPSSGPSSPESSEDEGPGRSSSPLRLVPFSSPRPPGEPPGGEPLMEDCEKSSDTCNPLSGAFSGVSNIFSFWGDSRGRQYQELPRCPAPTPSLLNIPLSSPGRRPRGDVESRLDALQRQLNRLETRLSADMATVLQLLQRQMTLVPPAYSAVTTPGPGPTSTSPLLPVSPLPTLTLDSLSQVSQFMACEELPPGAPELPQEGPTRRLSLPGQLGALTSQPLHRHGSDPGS

Row | Compound | hERG current change (%, negative = inhibition) at 10uM [%]
1 | O=C(CNS(=O)(=O)c1ccc(Br)s1)N1CCCC1 | 22
2 | Cl.O=C(NN1CCN(Cc2ccccc2Cl)CC1)c1ccc(Br)cc1 | 18.3
3 | CN1CCCN(C(=O)c2ccc(Br)s2)CC1 | -14.5
4 | CC1(C)C(=O)NCCN1C(=O)CC1C(=O)NCCN1CC(c1ccccc1)c1ccccc1 (stereo not drawn) | 12
5 | COc1ccc(S(=O)(=O)N2CCCCCC2)cc1C(=O)N(C)CCOc1ccc(Cl)cc1 | -47.7
6 | Cc1ccc2c(c1)N(C(=O)CCC(=O)N1CCN(c3ccccn3)CC1)CC(C)O2 (stereo not drawn) | -46.1
7 | O=C(Cn1nc(-c2ccc(F)cc2)ccc1=O)Nc1ccc2c(c1)OCCO2 | -0.525
8 | N#Cc1nc(COc2cccc(Cl)c2)oc1N1CCCC1 | -47.5
9 | COc1ccccc1CN(C(=O)CNC(=O)c1ccco1)C(C(=O)NCC1CCCO1)c1ccccc1 (stereo not drawn) | 10
10 | CC1(C)CC(=O)C(C=NCCN2CCN(C(=S)Nc3cccc(Cl)c3)CC2)=C(O)C1 | -66.3
11 | O=C(Nn1c(SCc2cccc([N+](=O)[O-])c2)nc2ccccc2c1=O)c1ccccc1 | -1.31
12 | Cn1c(=O)c2c(n(Cc3ccccc3)c1=O)NC(=O)C2CC(=O)O (stereo not drawn) | 12.6
13 | COC(=O)c1c(NC(=O)C2CCC2)sc(C(=O)N(C)C)c1C | 4
14 | COc1ccc(CC(=O)N2N=C(C)CC2(O)c2cccnc2)cc1OC (stereo not drawn) | -17
15 | CCN1CCN(CCCCOc2ccccc2F)CC1.O=C(O)C(=O)O | -9.65
16 | N#Cc1ccsc1NC(=O)CN1CCN(S(=O)(=O)c2ccccc2C(F)(F)F)CC1 | -56.9
17 | O=C(Nc1cccc(Cl)c1N1CCOCC1)c1ccc([N+](=O)[O-])o1 | 2.67
18 | CCOC(=O)c1c(NC(NC(=O)C(C)C)C(Cl)(Cl)Cl)sc2c1CCC2 (stereo not drawn) | 11
19 | COc1ccc(C(=O)N/N=C(\C)Cn2nc([N+](=O)[O-])cc2C)cc1 | -15.8
20 | COc1cccc(-c2cc(C(=O)NCCc3ccccc3)no2)c1 | 11.9
21 | CN(C)CCCN(C(=O)COc1ccc(Cl)cc1)c1nc2ccc(F)cc2s1.Cl | -21.4
22 | COc1cc(CNCCc2c[nH]c3ccccc23)ccc1OCc1ccccc1F.Cl | -52
23 | O=C1NC(=Nc2ccccc2)c2ccc([N+](=O)[O-])cc21 | 3.21

Row | Compound | hERG current change (%, negative = inhibition) at 10uM [%]
24 | Cc1ccc(CNCC(O)(c2ccc(F)cc2)c2ccc(F)cc2)cc1 | -56.4
25 | O=C(c1ccco1)N1CCN(C(=O)C2Cc3ccccc3CN2S(=O)(=O)c2ccc(F)cc2)CC1 (stereo not drawn) | -70.6
26 | COc1ccc(NC(=O)CSc2nc3c(sc4ccccc43)c(=O)n2CCCN2CCCC2)cc1 | -30.8
27 | CCc1ccc(NC(=O)C/C(C)=N/NC(=O)COc2ccccc2C)cc1 | -53.2
28 | CCCc1nc(-c2ccc(-c3ccc(F)cc3)cc2)no1 | 7.85
29 | COc1cc(NC(=O)CCc2nnc3ccc(N4CCCC4)nn23)cc(OC)c1OC | 6.49
30 | Cl.OC(COCc1ccc2c(c1)OCO2)CN1CCN(Cc2ccccc2)CC1 (stereo not drawn) | -33.1
31 | O=C(CCc1nnc2ccc(NCc3ccco3)nn12)N1CCN(c2ccc(F)cc2)CC1 | -46.7
32 | CC(C)Oc1ccccc1/C=N/NC(=O)C1CC1 | 7.57
33 | COc1cc(NC(=O)Cc2ccccc2)cc(OC)c1 | -4.79
34 | O=C(CSc1nnnn1-c1ccccc1)Nc1ccc(Cl)cn1 | 2.66
35 | COc1cc(C(=O)NCC(c2ccco2)N2CCCC2)ccc1OCc1ccccc1 (stereo not drawn) | -40.5
36 | Cn1c(=O)n(C)c2cc(NC(=O)CSc3ccccc3)ccc21 | 4.01
37 | O=C(O)COc1cccc(/C=C2/SC(=S)N(Cc3ccccc3)C2=O)c1 | 0.27
38 | COc1ccc(S(=O)(=O)N2CCCCCC2)cc1C(=O)NCc1cccs1 | -68.3
39 | O=C(CSc1nncn1-c1ccccc1)Nc1ccc(N2CCOCC2)cc1 | 3
40 | Cc1ccc2nc3nc(NCC4CCCO4)c(C(=O)NC4CCCC4)cc3c(=O)n2c1 (stereo not drawn) | -75.6
41 | CC(=NCc1ccco1)c1c(O)n(-c2ccccc2)c(=O)[nH]c1=O | 4.82
42 | O=C(CCN1C(=O)[C@@H]2Cc3ccccc3CN2C1=O)NCc1ccccc1 | -12
43 | c1cncc(C2Nc3ccccc3-c3nc4ccccc4n32)c1 (stereo not drawn) | -5.58
44 | Cc1cc(NC(=O)C(C)SCC(=O)OCC(=O)N(C)c2ccccc2)no1 (stereo not drawn) | -7
45 | CCCCCC(=O)N1CCN(CCN=CC2=C(O)CC(c3ccco3)CC2=O)CC1 (stereo not drawn) | -76.2
